# Assay outcomes: PubChem, National Center for Advancing Translational Sciences (NCATS)
# Pf growth 96h = inhibits malaria parasite growth, 96 h | AID 504834 | P. falciparum luciferase reporter growth, 96 h | Potency, µM (highest dose often 28.7 µM), for the others: top-dose activity change, negative = inhibition, usual class: inhibitors | hit rate 6.9% among 320,000; further: potency means the concentration at half of the fitted maximal effect; on the % scale 0 is the no-effect control and ±100 the full control effect
#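 Cell-based qHTS: luciferase-tagged P. falciparum in erythrocytes (2% hematocrit, 0.05% parasitemia final) incubated with compounds for 96 hours, 37 C, 5% CO2; luciferase detection reagent then added and luminescence measured.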
# Cycloheximide cs = counter-screen hit for Shiga toxin inhibitors, cycloheximide; AID 2314; hit rate 12% among 300,000; cell reporter, cycloheximide protein synthesis inhibition counterscreen; max response, %; in the data active means max response mostly above about 13%, no sharp cut-off; inactive means mostly below about 14%; further: read at 38.3 µM for the half of the compounds with a filed dose; 0% is about no effect
# Pf growth 48h = inhibits P. falciparum growth in the first generation, 48 h | P. falciparum luciferase growth in erythrocytes, 48 h | Potency, µM (series often up to 28.7 µM), for the others: at the top dose activity change, negative = inhibition, most hits filed as inhibitors | hit rate 5.9% among 310,000; further: potency means the concentration at half of the fitted maximal effect; on the % scale 0 is the no-effect control and ±100 the full control effect
#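 Parasite viability was followed by luminescence of a genomically integrated firefly luciferase. Cultures held 0.1% parasitemia at 2% hematocrit (final), incubated under 5% CO2 at 37 C.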
# Shiga inhibitor = blocks Shiga toxin action in Vero cells; Vero cells, Shiga toxin protein synthesis inhibition reporter; inhibition, % at 38.7 µM; hit rate 9.2% among 290,000; AID 2315; in the data active means inhibition mostly above about 28%, no sharp cut-off; inactive means mostly below about 43%; further: 0% is about no effect
# * = called active by the depositor; u = inconclusive; x = not tested or not shown; [ ] = dose if it differs, or a comment. This is a sample that favours compounds with a hit; in the whole collection about 21% have one here. Unless noted, the call rests on the fitted dose curve; in most records, active means well fitted inhibition curve with a large enough effect; inconclusive means small, poorly fitted or top-dose-only effect, or another doubt; inactive means no such curve, though single readings can be large or run the other way.
SMILES,Pf growth 96h,Cycloheximide cs,Pf growth 48h,Shiga inhibitor
CCOCCn1c(=NC(=O)c2ccc(S(=O)(=O)N3CCOCC3)cc2)sc2cc(S(N)(=O)=O)ccc21,6.6µM*,-1,15µM*,-20
CCOc1ccccc1N1CCN(C(=O)C2CSC3(C)CCC(=O)N23)CC1 (stereo unspecified),u,x,-29%,x
COCC(C)n1c(SCC(=O)c2cc(C)n(C)c2C)nc2ccccc2c1=O (stereo unspecified),u,-4,13µM*,-10
Cc1cccn2cc(COc3ccc(-c4ccccc4)cc3)nc12,104%,71*,249%,68*
COc1ccc(NC(=O)Nc2ccc(OCc3ccccc3)cc2)cn1,-12%,-3,u,-11
O=C(Nc1cccc(NC(=O)c2ccc(-c3cccc(Br)c3)o2)c1)c1ccco1,210%,58*,u,73*
O=C(NCCCCc1ccccc1)Nc1cccc(F)c1,u,47*,u,48*
C/C(=N\Nc1nc2ccccc2s1)c1ccc2c(c1)OCO2,128%,54*,66%,70*
O=C(COc1ncnc2ccccc12)NCC1CCCO1 (stereo unspecified),27%,-3,6%,-13
Cc1ccc(Nc2nc(N)c([N+](=O)[O-])c(NCc3ccco3)n2)cc1,12µM*,34*,0%,55*
c1ccc(NCc2cccnc2)cc1,7%,-2,-1%,-15
Cc1cc(C)c2c(N)c(C(=O)c3ccccc3Cl)sc2n1,29%,-2,18%,7
O=C(/C=C/c1ccccc1F)N1CCN(c2ccccn2)CC1,-20%,17*,u,24
Cc1ccc(C(=O)NCCOc2ccc(Cl)cc2)cc1,7%,32*,5%,51*
Fc1ccc(N2Cc3ccsc3C=N2)cc1,39%,25*,u,63*
O=[N+]([O-])c1cccc(/C=N\N2CCN(c3ccc(Cl)cc3)CC2)c1,8.3µM*,-3,-6%,0
Cc1ccc(C2CC(c3cccs3)=NN2C(=O)CCl)cc1 (stereo unspecified),1.9µM*,43*,13µM*,43*
CCCCN(C)CCNC(=O)c1cc2cc3ccc(OC)cc3nc2o1,1%,-3,12%[0.00184 µM],-4
CCOc1ccc(N(CC(=O)N2CCN(c3ccccc3OC)CC2)S(=O)(=O)c2ccc(C)cc2)cc1,12µM*,-3,u,-6
O=C(NCc1ccco1)c1ccccc1NS(=O)(=O)c1ccc2c(c1)OCCO2,x,2,17µM*,22
O=S(=O)(NCCc1cn2ccccc2n1)c1cccs1,31%,20*,17%,15
COc1ccccc1-c1cc2nc(C)c(CCC(=O)NCc3ccco3)c(C)n2n1,u,14,u,3
COc1ccc(CCC(=O)NCCS(=O)(=O)N2CCN(c3ccccc3OC)CC2)cc1,38%,-4,-9%,-16
COC(=O)Cn1cc(/C=C/c2cc[n+](C)cc2)c2ccccc21,-3%,0,u,-4
CC(=O)NCCc1nc2ccccc2[nH]1,2%,0,14%,-3
SMILES,Pf growth 96h,Cycloheximide cs,Pf growth 48h,Shiga inhibitor
CC(C)C(=O)Nc1ccc(-c2nnc(-c3ccccc3)o2)cc1,224%,72*,181%,119*
CC(=O)CC1(OC(C)=O)C(=O)N(C)c2ccccc21 (stereo unspecified),0%,-2,-27%,1
O=C(NC1CCS(=O)(=O)C1)c1ccc(Br)o1 (stereo unspecified),37%,-7,41%,-4
O=C(Cc1ccc(-c2ccccc2)cc1)Nc1ccccn1,42%,40*,30%,88*
O=C(CSc1nnc2c(Cl)cc(C(F)(F)F)cn12)N(Cc1ccccc1)Cc1ccccc1,u,3,-30%,12
Cc1cccc(NC(=O)c2ccc([N+](=O)[O-])o2)n1,10µM*,25*,u,33
Nc1nonc1-n1nnc(C(=O)N/N=C/c2c(F)cccc2Cl)c1-c1ccc2c(c1)OCO2,6.6µM*,0,13µM*,-1
COc1ccc(NS(=O)(=O)c2ccc3c(c2)CCC(=O)N3)c(OC)c1,u,-3,-12%,14
